# Screens as filed in PubChem.
# SMN2 splice up: qHTS Assay for Enhancers of SMN2 Splice Variant Expression | HEK293 SMN2-luciferase splicing reporter, luminescence, 30-36 h | Potency, µM (doses to about 46.1 µM), usual class: activators | actives 2.8% (n = 210,000); note: nearly all actives have a fitted effect of over 55% in size
#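 HEK293 cells carry an SMN2 minigene-luciferase reporter in which exon 7 inclusion puts luciferase in frame. Cells were seeded at 2000 cells/well, attached for 10-12 hours, then exposed to compounds for 30-36 hours at 37C before ONE-Glo luminescence.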
# ELG1 genotox: qHTS screen for small molecules that induce genotoxicity in human embryonic kidney (HEK293T) cells expressing luciferase-tagged ELG1; HEK293T ELG1-luciferase reporter, luminescence, 16 h; Potency, µM (doses to about 46 µM), hits mostly activators; actives 1.3% (n = 330,000); AID 504466, 2011; note: nearly all actives have a fitted effect of over 60% in size
#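 Cells (2,000/well) expressing the ELG1-luciferase fusion are dosed by pin tool and kept 16 hr at 37 °C, 5% CO2. Signal comes from ONE-Glo luciferase reagent after 30 min at room temperature.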
# Rab9 promoter act: qHTS Assay for Rab9 Promoter Activators. Huh7 Rab9 promoter-luciferase reporter, luminescence, 24 h. Potency, µM (top dose mostly 9.22 µM), actives largely listed as activators. actives 2.8% (n = 320,000). AID 485297, 2010; note: nearly all actives have a fitted effect of over 60% in size
#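 Huh7 cells stably carrying Rab9 promoter–luciferase reporter, plated 1500 cells/well, compound added after 2 h and incubated 24 h at 37 °C; luciferase luminescence then read after 10 min with detection reagent.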
# NPC1 prom act: qHTS Assay for NPC1 Promoter Activators. Huh7 NPC1 promoter luciferase reporter, 24 h. Potency, µM (doses to about 9.22 µM), hits mostly activators. actives 2.4% (n = 320,000); note: nearly all actives have a fitted effect of over 60% in size
#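 NPC1 promoter–luciferase Huh7 cells; 24 h compound; luminescence.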
# ELG1 DNA repair: qHTS screen for small molecules that inhibit ELG1-dependent DNA repair in human embryonic kidney (HEK293T) cells expressing luciferase-tagged ELG1; HEK293T ELG1-luciferase reporter, luminescence, 16 h; DNA damage induced by 5-fluorouridine; Potency, µM (doses to about 46.1 µM), actives largely listed as inhibitors; actives 2.3% (n = 330,000); AID 504467, 2011; note: nearly all actives have a fitted effect of over 55% in size
#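 Overnight (16 hr) co-exposure of 2,000 cells/well to 5-fluorouridine and compound at 37 °C preceded detection. Luciferase was quantified via ONE-Glo luminescence; loss of signal denotes inhibition.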
# FLuc counter: qHTS profiling assay for firefly luciferase inhibitor/activator using purifed enzyme and Km concentrations of substrates (counterscreen for miR-21 project) | Luciferin 4-monooxygenase (Photinus pyralis), P08659 | purified FLuc, Km substrates, luminescence inhibition | Potency, µM (series often up to 57.5 µM), usual class: inhibitors | actives 6.9% (n = 360,000); note: nearly all actives have a fitted effect of over 55% in size
# Target sequence (P08659 whole entry, looked up): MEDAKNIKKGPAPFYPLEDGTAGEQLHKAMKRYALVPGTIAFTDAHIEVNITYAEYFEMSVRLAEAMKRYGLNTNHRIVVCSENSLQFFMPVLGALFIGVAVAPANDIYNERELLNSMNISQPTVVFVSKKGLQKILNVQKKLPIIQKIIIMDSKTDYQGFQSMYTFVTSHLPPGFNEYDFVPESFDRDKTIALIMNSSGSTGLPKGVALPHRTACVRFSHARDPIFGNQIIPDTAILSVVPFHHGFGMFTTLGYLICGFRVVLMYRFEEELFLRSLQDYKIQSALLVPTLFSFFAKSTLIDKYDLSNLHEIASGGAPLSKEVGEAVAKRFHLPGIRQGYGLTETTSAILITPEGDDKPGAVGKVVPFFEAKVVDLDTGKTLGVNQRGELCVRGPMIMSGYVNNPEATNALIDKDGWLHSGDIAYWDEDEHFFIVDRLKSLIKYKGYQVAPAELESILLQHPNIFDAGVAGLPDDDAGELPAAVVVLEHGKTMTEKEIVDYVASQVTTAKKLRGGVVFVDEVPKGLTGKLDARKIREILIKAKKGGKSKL
#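 Biochemical qHTS of compounds, final roughly 60 µM downward over six points, against 10 nM purified firefly luciferase using Km concentrations of substrates (10 uM D-luciferin, 10 uM ATP) in Tris acetate pH 7.5 buffer; luminescence output.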
# A number is an active result; i = inactive; ? = inconclusive; nt = no result given. A selection: hits, their analogues and other compounds. The true share with any hit is near 9.3%. Calls come from the whole dose curve; as a rule, active = well fitted curve in the direction sought with a large enough effect; inconclusive = small, poorly fitted or top-dose-only effect, or another doubt; inactive = no such curve, though single readings can be large; an effect the other way counts as inactive or inconclusive.
SMILES,SMN2 splice up,ELG1 genotox,Rab9 promoter act,NPC1 prom act,ELG1 DNA repair,FLuc counter
Cc1ccc(NC(=O)c2nnn(CC(=O)Nc3ccc4c(c3)OCO4)c2N)cc1C,nt,i,i,i,?,5.4µM
O=C(Nc1ccc(Cl)cn1)c1ccc2ccccc2n1,20µM,?,?,?,?,1.5µM
C/C(=N\Nc1ccc(Cl)cc1)c1ccncc1,nt,i,i,i,?,?
COc1ccc(C(=O)NCCONC(=O)c2ccc(OC)cc2)cc1,nt,i,i,i,i,i
CC(C)C(NC(=O)c1ccccc1F)C(=O)NCc1ccc(S(=O)(=O)N2CCOCC2)cc1 (configuration not stated),nt,i,i,i,i,i
CC(=O)N1CCc2cc(Br)cc(S(=O)(=O)N3CCN(c4cccc(C(F)(F)F)c4)CC3)c21,i,nt,nt,nt,nt,i
N#C/C(=C\c1c(N2CCC(C(N)=O)CC2)nc2ccccn2c1=O)C(=O)NC1CCCCC1,nt,i,i,i,?,i
CCCCn1c(/C=N/Nc2nc3ccccc3[nH]2)nc2ccccc21,i,i,i,i,i,?
Cc1ccc(C(=O)O)c(C(=O)Nc2nc3ccccc3s2)c1,nt,i,i,i,?,15µM
Cc1cc(=O)[nH]c2nnc(SCc3ccc(C(F)(F)F)cc3)n12,nt,nt,nt,nt,nt,i
COc1cc(/C=C/C(=O)OCC(=O)Nc2ccc3c(c2)OCCO3)ccc1O,i,i,i,i,?,?
O=C(CSc1nnc(Cn2nnc3ccccc32)o1)N(Cc1ccc(F)cc1)c1ccccc1,nt,i,i,i,i,i
CC1CCN(C(=O)/C=C/c2ccc(C(C)(C)C)cc2)CC1,i,?,i,i,?,15.1µM
O=C(NNS(=O)(=O)c1ccccc1)c1csc(-c2cccnc2)n1,nt,i,i,i,11.6µM,i
Cc1ccc2c(c1)c1c(c(=O)n(-c3ccccc3C)c(=O)n1CC(=O)NCCC1=CCCCC1)n2C,nt,nt,nt,nt,nt,i
O=C(NCc1nc2ccccc2[nH]1)C1=C[C@@H](c2csc3ccccc23)C[C@@H](OCCCCO)O1,nt,i,i,i,23µM,i
CCOC(=O)c1c(NC(=O)c2cc3nc(-c4ccc(OC)cc4)cc(C(F)(F)F)n3n2)sc2c1CCC(C)C2 (configuration not stated),nt,nt,nt,nt,nt,i
Cc1ccc(-c2cc(=O)[nH][nH]2)c(C)c1,i,i,i,i,i,i
Cc1ccccc1C(=O)O/N=C(\N)c1ccccc1,nt,1.6µM,0.79µM,3.5µM,?,0.17µM
COCCNC(=O)c1ccccc1-c1nc(-c2ccccc2OC)no1,i,i,i,?,i,?
O=C(CN1C(=O)S/C(=C\c2cccc(Cl)c2)C1=O)NC1C=CS(=O)(=O)C1 (configuration not stated),nt,i,i,i,i,i
CC(=O)N1c2ccc3ccccc3c2C2C=CCC2C1c1ccc(Br)cc1 (configuration not stated),i,i,i,i,i,i
Nc1c(C(=O)Nc2cccc(C(=O)O)c2)sc2nc3c(cc12)CCCC3,nt,?,1.26µM,?,?,0.0675µM
CC(C)c1cnc2c(c1SCC(=O)c1ccc(Cl)cc1)c(=O)n(C)c(=O)n2C,nt,nt,nt,nt,nt,i
CCc1ccc(NC(=O)Nc2cnccn2)cc1,nt,?,3.5µM,?,?,11µM
SMILES,SMN2 splice up,ELG1 genotox,Rab9 promoter act,NPC1 prom act,ELG1 DNA repair,FLuc counter
Cc1cccc(NC(=O)c2ccccc2C(=O)O)c1,i,i,i,i,i,i
CC[C@]12CCCN3CCc4c(n(c5ccccc45)C(=O)C1)[C@@H]32,nt,i,i,i,i,i
CCOc1ccc(NC(=O)CN(C)C(=O)CCCc2c[nH]c3ccccc23)cc1OCC,nt,i,i,i,i,i
N#Cc1cc(C#N)c(SCC(=O)N2CC(=O)Nc3ccccc32)nc1N,nt,i,i,i,12µM,i
O=C(N/N=C/c1cccc([N+](=O)[O-])c1)c1cccc2cc[nH]c12,i,i,i,i,i,i
c1coc(-c2nnc(-c3ccc4c(c3)OCO4)o2)c1,18µM,8.2µM,?,2µM,?,6.7µM
